Measurements from the supplement of paper PMC10849652.
About 8,800 targets were measured; listed, in parts, are those with a hit and a random draw of the rest. About 0.5% of all pairs of compound and target were hits. A number with no mark means an inactive call.

compound: CN1CC[C@H](c2c(O)cc(O)c3c(=O)cc(-c4ccccc4Cl)oc23)[C@H](O)C1 [alvocidib]; experiment: log2 fold change, soluble protein after heating vs DMSO (PISA); higher = thermal stabilisation; K562 lysate, 10 uM; active = over 0.2 and 3.5 SD of the protein, either way, in both replicates (recomputed)
Method in brief: (§1)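 Thermal stability, expressed as log-two fold change relative to solvent controls, is given from duplicates. Crude K562 extract in PBS pH 7.4 with 1 mM MgCl2, at 1 mg/mL protein, was treated with 10 μM compound for 30 min and heated in aliquots for 3 min across 48°C-58°C. After pooling, adjustment to 0.5% NP-40 at 4°C and centrifugation at 21,000xg for 90 min, supernatant protein was measured by TMTpro 16plex LC-MS/MS with channel sums equalised.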

UniProt Q00536, sequence (Q00536 whole entry, looked up): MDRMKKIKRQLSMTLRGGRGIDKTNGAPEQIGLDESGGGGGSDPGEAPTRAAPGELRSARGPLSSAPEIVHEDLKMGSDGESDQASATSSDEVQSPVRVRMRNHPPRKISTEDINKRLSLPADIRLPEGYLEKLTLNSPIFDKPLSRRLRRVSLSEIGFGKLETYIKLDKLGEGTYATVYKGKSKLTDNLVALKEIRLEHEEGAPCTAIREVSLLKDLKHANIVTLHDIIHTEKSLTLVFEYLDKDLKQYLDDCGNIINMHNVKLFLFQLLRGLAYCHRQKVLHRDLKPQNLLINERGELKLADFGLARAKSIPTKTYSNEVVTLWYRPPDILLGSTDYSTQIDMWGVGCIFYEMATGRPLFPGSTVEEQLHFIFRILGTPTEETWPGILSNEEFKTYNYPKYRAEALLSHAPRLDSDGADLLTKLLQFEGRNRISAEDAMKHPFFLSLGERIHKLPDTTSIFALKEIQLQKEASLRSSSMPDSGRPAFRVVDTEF
UniProt P30281, sequence (P30281 whole entry, looked up): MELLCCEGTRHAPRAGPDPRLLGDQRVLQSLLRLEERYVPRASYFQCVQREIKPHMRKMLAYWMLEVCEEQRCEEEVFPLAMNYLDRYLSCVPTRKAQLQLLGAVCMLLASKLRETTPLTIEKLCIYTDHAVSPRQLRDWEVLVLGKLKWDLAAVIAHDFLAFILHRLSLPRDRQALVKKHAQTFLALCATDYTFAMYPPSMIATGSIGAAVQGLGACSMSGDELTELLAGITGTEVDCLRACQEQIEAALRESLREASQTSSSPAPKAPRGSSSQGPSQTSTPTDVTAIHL
UniProt O43303, sequence (O43303 whole entry, looked up): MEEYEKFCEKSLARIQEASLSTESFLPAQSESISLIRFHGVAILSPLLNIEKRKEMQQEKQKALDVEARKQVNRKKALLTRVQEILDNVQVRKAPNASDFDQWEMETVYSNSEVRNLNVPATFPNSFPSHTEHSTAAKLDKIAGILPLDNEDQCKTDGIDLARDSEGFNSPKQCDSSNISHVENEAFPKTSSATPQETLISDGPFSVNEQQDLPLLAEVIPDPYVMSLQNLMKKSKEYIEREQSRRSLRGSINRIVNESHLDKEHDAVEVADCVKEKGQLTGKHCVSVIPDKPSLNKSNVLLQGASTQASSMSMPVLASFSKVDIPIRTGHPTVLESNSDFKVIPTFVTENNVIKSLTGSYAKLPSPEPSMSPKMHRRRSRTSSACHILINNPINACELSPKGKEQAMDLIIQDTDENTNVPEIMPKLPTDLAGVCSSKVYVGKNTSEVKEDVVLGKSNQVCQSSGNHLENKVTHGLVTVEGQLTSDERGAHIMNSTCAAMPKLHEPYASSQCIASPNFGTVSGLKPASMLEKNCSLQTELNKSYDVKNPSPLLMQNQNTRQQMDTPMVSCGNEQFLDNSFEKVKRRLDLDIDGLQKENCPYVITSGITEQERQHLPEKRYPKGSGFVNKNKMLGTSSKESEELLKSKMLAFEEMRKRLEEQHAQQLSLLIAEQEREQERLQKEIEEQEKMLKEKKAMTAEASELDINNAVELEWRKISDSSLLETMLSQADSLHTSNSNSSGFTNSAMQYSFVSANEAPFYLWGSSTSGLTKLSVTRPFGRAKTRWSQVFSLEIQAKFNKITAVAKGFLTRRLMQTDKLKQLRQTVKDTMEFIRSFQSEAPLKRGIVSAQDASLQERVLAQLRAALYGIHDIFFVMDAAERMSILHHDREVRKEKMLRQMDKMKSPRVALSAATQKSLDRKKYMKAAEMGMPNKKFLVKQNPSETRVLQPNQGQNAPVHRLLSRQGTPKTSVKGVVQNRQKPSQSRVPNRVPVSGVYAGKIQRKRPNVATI
UniProt Q7Z7K6, sequence (Q7Z7K6 whole entry, looked up): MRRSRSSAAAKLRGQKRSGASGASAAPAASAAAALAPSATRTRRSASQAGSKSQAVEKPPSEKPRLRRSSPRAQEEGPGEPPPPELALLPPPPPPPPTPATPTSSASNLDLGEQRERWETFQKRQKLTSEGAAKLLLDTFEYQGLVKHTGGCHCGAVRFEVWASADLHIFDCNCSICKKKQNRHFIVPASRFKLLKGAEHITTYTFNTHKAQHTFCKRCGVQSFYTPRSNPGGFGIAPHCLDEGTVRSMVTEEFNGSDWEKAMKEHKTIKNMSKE
UniProt Q53HL2, sequence (Q53HL2 whole entry, looked up): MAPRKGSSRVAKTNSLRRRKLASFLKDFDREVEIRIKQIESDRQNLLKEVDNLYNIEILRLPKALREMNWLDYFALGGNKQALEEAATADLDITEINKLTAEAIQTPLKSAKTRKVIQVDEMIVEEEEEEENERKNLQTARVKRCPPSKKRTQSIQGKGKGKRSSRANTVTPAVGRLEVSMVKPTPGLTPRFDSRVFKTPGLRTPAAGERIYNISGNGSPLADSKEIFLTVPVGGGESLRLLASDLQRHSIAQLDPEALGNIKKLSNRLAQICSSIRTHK
UniProt Q9P281, sequence (Q9P281 whole entry, looked up): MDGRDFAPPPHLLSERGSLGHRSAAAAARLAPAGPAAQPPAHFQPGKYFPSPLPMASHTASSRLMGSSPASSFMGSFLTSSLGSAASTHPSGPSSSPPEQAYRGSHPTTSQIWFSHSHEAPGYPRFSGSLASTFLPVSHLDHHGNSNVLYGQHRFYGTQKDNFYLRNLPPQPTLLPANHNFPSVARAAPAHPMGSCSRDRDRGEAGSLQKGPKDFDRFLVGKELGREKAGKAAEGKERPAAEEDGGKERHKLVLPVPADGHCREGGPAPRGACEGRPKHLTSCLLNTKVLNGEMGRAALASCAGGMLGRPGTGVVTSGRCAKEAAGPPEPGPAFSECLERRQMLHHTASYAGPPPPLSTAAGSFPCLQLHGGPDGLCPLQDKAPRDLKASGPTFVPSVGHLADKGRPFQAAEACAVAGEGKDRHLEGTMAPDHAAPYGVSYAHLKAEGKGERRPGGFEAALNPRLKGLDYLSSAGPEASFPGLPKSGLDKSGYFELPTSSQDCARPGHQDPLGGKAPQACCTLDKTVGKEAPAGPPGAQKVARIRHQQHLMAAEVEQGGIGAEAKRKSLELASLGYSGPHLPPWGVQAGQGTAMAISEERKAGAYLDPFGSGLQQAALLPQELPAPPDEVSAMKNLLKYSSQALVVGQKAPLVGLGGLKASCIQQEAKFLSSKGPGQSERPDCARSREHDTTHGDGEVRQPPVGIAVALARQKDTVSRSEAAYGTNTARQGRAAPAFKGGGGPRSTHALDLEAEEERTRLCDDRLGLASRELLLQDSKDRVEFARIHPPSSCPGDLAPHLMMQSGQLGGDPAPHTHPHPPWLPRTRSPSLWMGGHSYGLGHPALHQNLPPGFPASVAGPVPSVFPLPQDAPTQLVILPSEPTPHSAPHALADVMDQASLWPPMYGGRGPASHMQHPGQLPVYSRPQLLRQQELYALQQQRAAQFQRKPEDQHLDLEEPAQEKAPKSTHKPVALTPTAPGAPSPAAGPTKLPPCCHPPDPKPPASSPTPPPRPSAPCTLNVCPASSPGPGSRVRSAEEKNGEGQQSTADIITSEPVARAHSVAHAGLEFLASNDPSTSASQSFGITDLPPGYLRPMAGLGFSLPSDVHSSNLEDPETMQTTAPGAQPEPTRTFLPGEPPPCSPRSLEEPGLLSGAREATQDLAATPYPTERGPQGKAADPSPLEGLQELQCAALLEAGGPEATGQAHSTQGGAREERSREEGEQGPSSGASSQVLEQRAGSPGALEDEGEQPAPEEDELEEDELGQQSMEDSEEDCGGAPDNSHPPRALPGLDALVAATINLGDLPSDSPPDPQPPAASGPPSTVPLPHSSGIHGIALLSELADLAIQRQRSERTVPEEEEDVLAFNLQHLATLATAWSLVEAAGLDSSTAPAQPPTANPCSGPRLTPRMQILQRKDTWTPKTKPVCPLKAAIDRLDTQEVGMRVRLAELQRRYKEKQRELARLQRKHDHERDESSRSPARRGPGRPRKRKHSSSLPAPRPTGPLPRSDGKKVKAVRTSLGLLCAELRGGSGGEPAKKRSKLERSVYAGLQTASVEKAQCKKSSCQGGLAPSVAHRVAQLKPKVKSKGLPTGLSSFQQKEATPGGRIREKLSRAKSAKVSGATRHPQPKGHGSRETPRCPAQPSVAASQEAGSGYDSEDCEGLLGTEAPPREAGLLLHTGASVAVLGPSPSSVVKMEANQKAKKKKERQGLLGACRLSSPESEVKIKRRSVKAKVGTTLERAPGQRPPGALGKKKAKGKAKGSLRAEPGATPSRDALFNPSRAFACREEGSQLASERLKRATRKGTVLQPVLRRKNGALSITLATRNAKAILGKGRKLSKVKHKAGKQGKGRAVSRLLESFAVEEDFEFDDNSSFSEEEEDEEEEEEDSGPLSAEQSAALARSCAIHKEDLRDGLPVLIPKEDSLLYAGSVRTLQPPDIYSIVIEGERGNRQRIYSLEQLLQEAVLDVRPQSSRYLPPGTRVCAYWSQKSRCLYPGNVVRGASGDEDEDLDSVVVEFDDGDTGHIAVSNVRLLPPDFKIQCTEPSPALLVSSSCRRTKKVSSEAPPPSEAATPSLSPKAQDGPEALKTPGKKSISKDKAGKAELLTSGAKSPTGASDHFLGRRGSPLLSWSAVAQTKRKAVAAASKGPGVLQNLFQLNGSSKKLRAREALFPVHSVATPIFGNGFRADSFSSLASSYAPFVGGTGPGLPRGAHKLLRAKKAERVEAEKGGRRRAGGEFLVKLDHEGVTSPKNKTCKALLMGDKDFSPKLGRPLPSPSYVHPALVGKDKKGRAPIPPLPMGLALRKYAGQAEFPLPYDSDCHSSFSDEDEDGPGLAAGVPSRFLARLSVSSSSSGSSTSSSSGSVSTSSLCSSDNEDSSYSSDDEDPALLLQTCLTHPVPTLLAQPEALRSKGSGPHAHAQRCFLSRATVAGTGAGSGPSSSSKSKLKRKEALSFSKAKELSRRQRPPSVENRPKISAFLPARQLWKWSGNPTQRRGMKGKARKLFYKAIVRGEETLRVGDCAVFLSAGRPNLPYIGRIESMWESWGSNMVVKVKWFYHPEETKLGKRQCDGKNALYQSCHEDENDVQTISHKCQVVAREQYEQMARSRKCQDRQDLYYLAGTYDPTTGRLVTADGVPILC

Row | Target | log2 fold change
1 | C3AR1 (UniProt Q16581) | 0.055
2 | CCND3 (UniProt P30281) | 0.144
3 | CDKL5 (UniProt O76039) | 1.14 (active)
4 | CDK11A (UniProt Q9UQ88) | 0.077
5 | CDCA8 (UniProt Q53HL2) | 0.091
6 | CAMK2B (UniProt Q13554) | 0.318
7 | CASC1 (UniProt Q6TDU7) | -0.023
8 | CEP128 (UniProt Q6ZU80) | -0.294
9 | CEP57L1 (UniProt Q8IYX8) | -0.024
10 | BAHCC1 (UniProt Q9P281) | -0.569
11 | C6orf120 (UniProt Q7Z4R8) | 0.096
12 | CENPV (UniProt Q7Z7K6) | -0.15
13 | CARHSP1 (UniProt H3BNU9) | -0.027
14 | CEP41 (UniProt Q9BYV8) | 0.042
15 | CEP295 isoform 3 (UniProt Q9C0D2) | -0.039
16 | ATE1 (UniProt O95260) | -0.024
17 | CHCHD7 isoform 4 (UniProt Q9BUK0) | -0.097
18 | BRD3 (UniProt Q15059) | -0.059
19 | BICRA (UniProt Q9NZM4) | -0.113
20 | C8orf88 (UniProt P0DMB2) | 0.072
21 | CAD (UniProt H7BZB3) | 0.005
22 | BMT2 (UniProt Q1RMZ1) | -0.004

compound: CN1CCc2c(c3ccccc3n2Cc2ccc(C(=O)NO)cc2)C1 [Tubastatin A]; experiment: as above
Method in brief: as §1

Row | Target | log2 fold change
23 | CCND3 (UniProt P30281) | -0.001
24 | CASP7 isoform 3 (UniProt P55210) | -0.051
25 | CDK11A (UniProt Q9UQ88) | -0.172
26 | ATG4D (UniProt Q86TL0) | -0.09
27 | CAMK2B (UniProt Q13554) | -0.035
28 | B3GALT6 (UniProt Q96L58) | 0.051
29 | CASC1 (UniProt Q6TDU7) | 0.317
30 | CEP128 (UniProt Q6ZU80) | 0.565
31 | CDC14A isoform 2 (UniProt Q9UNH5) | 0.272
32 | CEP57L1 (UniProt Q8IYX8) | -0.143
33 | CCP110 (UniProt O43303) | -0.045
34 | CENPV (UniProt Q7Z7K6) | -0.458
35 | ATPSCKMT (UniProt Q6P4H8) | -0.368 (active)
36 | CDK16 isoform 2 (UniProt Q00536) | 0.029
37 | CEP295 isoform 3 (UniProt Q9C0D2) | -0.099
38 | CHCHD7 isoform 4 (UniProt Q9BUK0) | 0.082
39 | CAPNS1 (UniProt K7ES78) | -0.074
40 | CDC25A (UniProt P30304) | -0.406 (active)
41 | BICRA (UniProt Q9NZM4) | 0.335
42 | C8orf88 (UniProt P0DMB2) | -0.064
43 | C16orf70 (UniProt Q9BSU1) | 0.075
44 | CHD4, A0A2R8Y521 | -0.117
45 | CCDC130 (UniProt P13994) | -0.066

compound: CNC(=O)C1=CC=CC=C1NC2=NC(=NC=C2Cl)NC3=C(C=C(C=C3)N4CCOCC4)OC; experiment: as above
Method in brief: as §1

Row | Target | log2 fold change
46 | CCND3 (UniProt P30281) | 0.024
47 | CASP7 isoform 3 (UniProt P55210) | -0.016
48 | CDK11A (UniProt Q9UQ88) | -0.011
49 | CDCA8 (UniProt Q53HL2) | 0.054
50 | B3GALT6 (UniProt Q96L58) | -0.025
51 | CEP57L1 (UniProt Q8IYX8) | 0.141
52 | BAHCC1 (UniProt Q9P281) | -0.135
53 | C6orf120 (UniProt Q7Z4R8) | 0.031
54 | CCP110 (UniProt O43303) | -0.115
55 | CEP41 (UniProt Q9BYV8) | 0.083
56 | CDK16 isoform 2 (UniProt Q00536) | 0.05
57 | CEP295 isoform 3 (UniProt Q9C0D2) | -0.029
58 | BRD3 (UniProt Q15059) | 0.105
59 | CAPNS1 (UniProt K7ES78) | 0.001
60 | CDC25A (UniProt P30304) | -0.121
61 | BICRA (UniProt Q9NZM4) | 0.101
62 | C8orf88 (UniProt P0DMB2) | 0.07
63 | C16orf70 (UniProt Q9BSU1) | 0.082
64 | CAD (UniProt H7BZB3) | 0.28
65 | CCDC130 (UniProt P13994) | -0.275

compound: CNC(=O)c1ccc(Nc2ncc(C(F)(F)F)c(NCc3nccnc3N(C)S(C)(=O)=O)n2)cc1 [defactinib]; experiment: as above
Method in brief: as §1

Row | Target | log2 fold change
66 | CDKL5 (UniProt O76039) | 0.55
67 | CANX (UniProt D6RHJ3) | 0.174
68 | CDCA8 (UniProt Q53HL2) | 0.144
69 | CAMK2B (UniProt Q13554) | 0.009
70 | CEP128 (UniProt Q6ZU80) | -0.052
71 | BRAF, A0A2R8Y8E0 | -0.029
72 | BAHCC1 (UniProt Q9P281) | -0.208
73 | CCP110 (UniProt O43303) | 0.181
74 | CENPV (UniProt Q7Z7K6) | 0.117
75 | CEP41 (UniProt Q9BYV8) | 0.015
76 | CDK16 isoform 2 (UniProt Q00536) | 0.285
77 | CHCHD7 isoform 4 (UniProt Q9BUK0) | -0.009
78 | BRD3 (UniProt Q15059) | 0.017
79 | CAPNS1 (UniProt K7ES78) | 0.035
80 | C16orf70 (UniProt Q9BSU1) | 0.216
81 | CAD (UniProt H7BZB3) | 0.036
